Experimental data from PubChem BioAssay (NCI).
Compounds without any hit were thinned out: in the full panel of roughly 79,000, 15% have a hit. No stated cut-off is given here; in the data, active means growth inhibition above about 70%; inactive means the rest.

Key:
[1] = NCI Yeast Anticancer Drug Screen. Data for the rad50 strain (AID 155);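 further: 0% = growth of vehicle-only cultures of the same strain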; conditions: S. cerevisiae rad50 strain growth inhibition; at 50.0 µM; stronger effect = higher value
How it was run: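 Yeast carrying a defined DNA repair defect were exposed to test compounds, and growth was compared with vehicle-treated controls to give percent inhibition.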

[2] = NCI Yeast Anticancer Drug Screen. Data for the mec2-1 strain (AID 157); conditions: S. cerevisiae mec2-1 strain, at 50.0 µM, stronger effect = higher value
How it was run: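 Each compound was tested on mec2-1 yeast, a strain altered in DNA damage repair or cell cycle control. Growth inhibition is reported relative to vehicle.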

[3] = NCI Yeast Anticancer Drug Screen. Data for the mlh1 rad18 strain (AID 175); conditions: S. cerevisiae mlh1 rad18 strain growth inhibition; at 50.0 µM; stronger effect = higher value
How it was run: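 Inhibition values reflect reduced growth of mutant yeast versus vehicle-treated controls following compound exposure; the mutations affect DNA damage repair.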

Measured: growth inhibition

COc1ccc(COC(=O)N=[N+]=[N-])cc1
inactive: [1] 19.1% | [2] 3.85% | [3] 13.4%

N#C/C(=C/c1ccccc1Cl)C(N)=O
inactive: [1] -12.2% | [2] -7.05% | [3] 6.15%

Cc1c(Cl)cccc1N1C(=O)CC(Sc2ccccc2N)C1=O (stereo not given)
inactive: [1] 1.05% | [2] -13.9% | [3] 3%

O=C(O)/C=C\C(=O)Nc1ccccc1NC(=O)/C=C/C(=O)O
inactive: [1] 3.45% | [2] -26.1% | [3] -16.2%

CCOc1cccc(/C=C2\N=C(c3ccccc3)OC2=O)c1
inactive: [1] 4.35% | [2] 25% | [3] 10.9%

COc1cc(-c2cc(=O)c3c(C)cc(O)cc3o2)cc(OC)c1OC
inactive: [1] -2.1% | [2] -9% | [3] 45.6%

COc1ccc(-c2coc3ccc4ccccc4c3c2=O)cc1OC
inactive: [1] 16% | [2] -15.1% | [3] 7.25%

COc1ccc(NCc2ccc(C)cc2)cc1
inactive: [1] -2.55% | [2] -17.1% | [3] 3.45%

O=C(NC(CO)C(O)c1ccc([N+](=O)[O-])cc1)C(Cl)Cl (stereo not given)
inactive: [1] -32.2% | [2] -35.6% | [3] -19.5%

COc1ccc(NC(=S)Nc2ccccn2)cc1
inactive: [1] -9.3% | [2] -12.3% | [3] 0.65%

CCOc1ccc(Br)cc1/C=N/NS(=O)(=O)c1ccc(C)cc1
inactive: [1] 46.7% | [2] 29.1% | [3] 8.35%

COc1ccc(/C=C(\C#N)c2ccc(Cl)cc2)cc1OC
inactive: [1] -2.05% | [2] -8% | [3] -1.15%

COc1ccc(C(CCl)(CCl)c2ccc(OC)c(N)c2)cc1N
inactive: [1] 12.3% | [2] 14% | [3] 28.6%

CCC(=O)CC1CCCC(CC(=O)CC)N1C (stereo not given)
inactive: [1] -4.6% | [2] -2.55% | [3] 17.6%

Nc1ccccc1SC1CC(=O)N(c2cccc3ccccc23)C1=O (stereo not given)
inactive: [1] -19.6% | [2] -7.6% | [3] -12.8%

COC(=O)C/C(=C/C=C1/C(=O)ON=C1C)c1c(C)[nH]oc1=O
inactive: [1] -10.9% | [2] -29.9% | [3] -16.9%

COc1ccc(N=c2ssc(SC)c2-c2ccccc2)cc1
inactive: [1] 15.4% | [2] -11.4% | [3] -0.8%

Cc1ccc2c(c1)=N/C(=N\c1nc(O)c(O)[nH]1)N=2
inactive: [1] 7.4% | [2] -15.3% | [3] -4.55%

C[N+]12OC3CC1C1OC1C2C3 (stereo not given)
inactive: [1] -4.55% | [2] -9.4% | [3] 25.4%

Cc1ccccc1CC1c2[nH]c3ccccc3c2CCN1C (stereo not given)
inactive: [1] -9.95% | [2] -50.5% | [3] -22.4%

O=C(O)c1ccccc1C(=O)NNC(=O)c1ccccc1C(=O)O
inactive: [1] 4.65% | [2] -5.3% | [3] -13.6%

COc1cc(C(=O)N/N=C/c2ccc(N(C)C)cc2)cc(OC)c1OC
inactive: [1] -32.2% | [2] -45.2% | [3] -20.8%

COc1ccccc1N1C(=O)CC(Sc2ccccc2N)C1=O (stereo not given)
inactive: [1] -2.4% | [2] -19.4% | [3] 13.1%

Clc1nc(Oc2ccccc2)nc(-c2cn(-c3ccccc3)c3ccccc23)n1
inactive: [1] 2.05% | [2] -12.6% | [3] -6.35%

COc1ccccc1Oc1ccc(N=Cc2ccc(C)cc2)cc1
inactive: [1] -16.4% | [2] -25.3% | [3] 5.3%

CC(=O)Nc1ccc(/C=C/C(=O)c2ccc(Cl)cc2)cc1
inactive: [1] 18.2% | [2] -4.65% | [3] 2.75%

O=c1oc(-c2ccc(Cl)cc2)nc2cc(Cl)ccc12
inactive: [1] -20.6% | [2] -14.7% | [3] -20.8%

O=C1c2ccccc2C(=O)c2c1cccc2N1C(=O)C=CC1=O
inactive: [1] 51.2% | [2] 37.9% | [3] 63.7%

CCCCCCCCCCCCCCCCOc1ccc(C(=O)NN)cc1N
inactive: [1] -18.6% | [2] -29.9% | [3] -14.6%

Cc1n[nH]c(=O)n(/N=C\c2c[nH]c3ccccc23)c1=O
inactive: [1] 0.2% | [2] -4.55% | [3] -1.55%
